System: Vero E6 infected with SARS-CoV-2
Test: inhibition of SARS-CoV-2 cytopathic effect; higher = more antiviral protection, active = above 15
Conditions: 48 h

Measured: inhibition of SARS-CoV-2 cytopathic effect

N[C@@H](C(=O)N[C@@H]1C(=O)N2C(C(=O)O)=C(Cl)CC[C@H]12)c1ccccc1 [loracarbef]
inactive: 1 nM 7.18% | 8.33 nM 4.02% | 100 nM 2.95% | 833.33 nM 1.17% | 10000 nM 5.45%

CCN(CC)CCOCCOC(=O)C(CC)(CC)c1ccccc1 [oxelaidin]
inactive: 1 nM -3.54% | 8.33 nM 0.15% | 100 nM 0.38% | 833.33 nM -0.56% | 10000 nM 0.38%

CN1C(=O)c2c(nn(Cc3ccc(-c4cccc(F)n4)cc3)c2Nc2ccccc2)N2C1=N[C@@H]1CCC[C@@H]12
inactive: 1 nM 0.59% | 8.33 nM 1.65% | 100 nM 2.18% | 833.33 nM 3.15% | 10000 nM 0.62%

O=C([O-])c1ccccn1.O=C([O-])c1ccccn1.O=C([O-])c1ccccn1.[Cr+3] [chromium-picolinate]
inactive: 1 nM 0.6% | 8.33 nM 3.76% | 100 nM 1.3% | 833.33 nM -3.86% | 10000 nM 0.6%

CC(=O)Nc1nc2c(Oc3cc(-c4ccc(C(F)(F)F)cc4)ncn3)cccc2s1
inactive: 1 nM 1.07% | 8.33 nM 0.66% | 100 nM 2.03% | 833.33 nM 2.31% | 10000 nM 1.83%

Cc1[nH]c(/C=C2\C(=O)Nc3ccc(S(=O)(=O)N(C)c4cccc(Cl)c4)cc32)c(C)c1C(=O)N1CCN(C)CC1
inactive: 1 nM 2.2% | 8.33 nM 0.76% | 100 nM -0.49% | 833.33 nM 0.96% | 10000 nM -1.88%

CC(C)C(N)C(=O)O (stereo in doubt) [L-valine]
inactive: 1 nM 0.78% | 8.33 nM -0.34% | 100 nM 0.64% | 833.33 nM -0.11% | 10000 nM 1.66%

COc1ccc(C2CC(c3c(O)cc(C)oc3=O)=NCCS2)c(OC)c1 (stereo not given)
inactive: 1 nM 0.21% | 8.33 nM 3.01% | 100 nM -2.07% | 833.33 nM -0.81% | 10000 nM -8.62%

COc1ccc2c(c1)C(=O)N(CCc1ccc(S(=O)(=O)NC(=O)NC3CCCCC3)cc1)C(=O)C2(C)C [gliquidone]
inactive: 1 nM -1.78% | 8.33 nM 2.65% | 100 nM 2.68% | 833.33 nM -0.14% | 10000 nM -0.29%

Nc1ccn([C@@H]2O[C@H](CO)[C@@H](O)C2(F)F)c(=O)n1 [gemcitabine]
inactive: 1 nM 1.67% | 8.33 nM 2.4% | 100 nM -0.88% | 833.33 nM -3.94% | 10000 nM 3.81%

N#C[C@@H]1CCCN1C(=O)CNC12CC3CC(CC(O)(C3)C1)C2 [vildagliptin]
inactive: 1 nM 0.17% | 8.33 nM -0.28% | 100 nM -0.35% | 833.33 nM -0.2% | 10000 nM 1.3%

CC[C@H](C)[C@H](NC(=O)[C@H](Cc1ccc(O)cc1)NC(=O)[C@@H](NC(=O)[C@H](CCCNC(=N)N)NC(=O)[C@@H](N)CC(=O)O)C(C)C)C(=O)N[C@@H](Cc1c[nH]cn1)C(=O)N1CCC[C@H]1C(=O)O
inactive: 1 nM -1.39% | 8.33 nM 1.3% | 100 nM 0.18% | 833.33 nM -0.77% | 10000 nM 2.67%

Nc1nc(=O)c(Br)c(-c2ccccc2)[nH]1 [bropirimine]
inactive: 1 nM -2.33% | 8.33 nM 1.04% | 100 nM 1.75% | 833.33 nM -0.1% | 10000 nM -0.45%

CC(C)c1cccc2c1OC(C(C)C)C(=S)N2CC(=O)O (stereo not given)
inactive: 1 nM -0.74% | 8.33 nM 3.31% | 100 nM 1.03% | 833.33 nM 1.02% | 10000 nM -0.31%

NC1=N[C@@]2(c3cc(NC(=O)c4ccc(F)cn4)ccc3F)COC[C@H]2CS1
inactive: 1 nM -3.54% | 8.33 nM -0.32% | 100 nM -4.37% | 833.33 nM -2.3% | 10000 nM -4.47%

CC[C@H](NC(=O)c1c(O)c(-c2ccccc2)nc2ccccc12)c1ccccc1 [talnetant]
inactive: 1 nM -0.24% | 8.33 nM 0.6% | 100 nM -1.02% | 833.33 nM -1.22% | 10000 nM 2.11%

COCC1=C(C(=O)O)N2C(=O)[C@@H](NC(=O)/C(=N\OC)c3csc(N)n3)[C@H]2SC1 [cefpodoxime]
inactive: 1 nM -1.12% | 8.33 nM -1.09% | 100 nM -1.76% | 833.33 nM -0.98% | 10000 nM -1.12%

— the supplement of paper PMC13380429
